Measurements: PubChem BioAssay AID686978 (National Center for Advancing Translational Sciences (NCATS), 2013)
The whole screen tested about 420,000 compounds, of which about 64,000 (15%) were called active. About 27% were inconclusive and are not listed. The call rests on the fitted dose curve; in most records, active means well fitted inhibition curve with a large enough effect; inconclusive means small, poorly fitted or top-dose-only effect; inactive means flat fitted curve, though single readings scatter. Not all results are given here. Entries that show only a call come without a potency.
Potency means the concentration at half of the fitted maximal effect.

Test: qHTS for Inhibitors of human tyrosyl-DNA phosphodiesterase 1 (TDP1): qHTS in cells in absence of CPT; further: nearly all actives have a fitted effect of over 55% in size
Settings: DT40 Tdp1-/- hTDP1 cells, no CPT, ATP luminescence, 48 h; activity change, negative = growth inhibition: at 46.2 µM (top of the series)
Procedure, shortened: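 Stably hTDP1-transfected Tdp1-null chicken DT40 cells were treated with library compounds minus camptothecin and grown for at least 48 hr at 37 °C, after which cellular ATP was quantified by luminescence.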
For `COC(C[C@H](O)CC(=O)[C@@H](C)OCc1ccccc1)OC`, the Potency was “inactive”.
For `O=[N+]([O-])c1cc(-c2nc(-c3ccccc3)no2)ccc1NCc1ccco1`, the Potency was “inactive”.
With `COc1cc(-c2nc(-c3ccncc3)no2)cc(OC)c1OC` the Potency was “inactive”.
In the case of `CCc1ccc(NC(=O)Cn2nnc(C(=O)NCc3ccc(OC)cc3)c2N)cc1`, the Potency was “inactive”.
For `Cc1ccc(C(=O)N2CCCC(c3ccccc3)=N2)cc1`, the Potency was “inactive”.
In the case of `C(=N/N1CCN(c2ccccc2)CC1)/c1cccs1`, the Potency was “inactive”.
With `CCOC(=O)c1cnc(COc2ccccc2Cl)[nH]c1=O` the Potency was “inactive”.
For `Cc1ccccc1OCC(=O)NCC(=O)OCC(=O)c1ccc2ccccc2c1`, the Potency was “inactive”.
For `CC1CCC2(CC1)NC(=O)N(CC(=O)c1cccn1C)C2=O` (configuration not stated), the Potency was “inactive”.
In the case of `Cc1cc(C(C)(C)C)oc1C(=O)N(CC(=O)NC1CCCC1)Cc1ccc(Cl)cc1`, the Potency was 14.1 µM (active).
In the case of `COC(=O)c1ccc(Sc2ccc(F)cc2)c(N)c1`, the Potency was “inactive”.
In the case of `CCCCC1S/C(=N/N=C/c2cccs2)NC1=O` (configuration not stated), the Potency was 18.4 µM (active).
In the case of `CCN(CC(=O)Nc1ccccc1C(F)(F)F)C(=O)C1CCN(C(=O)Nc2ccccc2)CC1`, the Potency was “inactive”.
With `CN(C(=O)CSc1nnc(C2CC2)n1C)C1CCCc2ccccc21` (configuration not stated) the Potency was “inactive”.
In the case of `C=CCNC(=O)CCCOc1cccc(C)c1`, the Potency was “inactive”.
With `CCc1nc2c(OCC(N)=O)cccn2c1N(C)C(=O)c1ccc(OC)cc1` the Potency was “inactive”.
In the case of `O=CNc1cc(-c2ccc(C(=O)N3CCOCC3)cc2)cn2c(-c3ccc(F)cc3)cnc12`, the Potency was 18.4 µM (active).
For `Cc1cccc(OCC(O)Cn2c(N3CCCCC3)nc3c2c(=O)[nH]c(=O)n3C)c1` (configuration not stated), the Potency was 23.1 µM (active).
For `COc1ccc(-n2ccn(CC(=O)Nc3ccc(C)c(C)c3)c(=O)c2=O)cc1OC`, the Potency was “inactive”.
In the case of `O=C(Nc1cccc(Cl)c1)Nc1ccccc1NS(=O)(=O)c1cccs1`, the Potency was “inactive”.
In the case of `CSc1nnc(SCc2nc3sc(C(=O)O)c(C)c3c(=O)[nH]2)s1`, the Potency was “inactive”.
With `COc1ccc(-c2csc3ncnc(Oc4ccc5c(C)cc(=O)oc5c4)c23)cc1` the Potency was “inactive”.
In the case of `COC(=O)c1scc(-c2ccc(C)cc2)c1S(=O)(=O)Nc1cc(Cl)c(OC)cc1OC`, the Potency was 11.6 µM (active).
For `CC(=O)NCc1ccc(S(=O)(=O)NC2CCN(Cc3ccccc3)CC2)cc1`, the Potency was “inactive”.
For `COc1ccc(/C=C/c2ccccn2)cc1OC`, the Potency was 12.6 µM (active).
For `Cc1c(/C=N/N2C(=O)C3C4C=CC(C4)C3C2=O)c2ccccc2n1C` (configuration not stated), the Potency was “inactive”.
In the case of `Cc1nc(N)nc(Cl)c1CCC1OCCO1`, the Potency was “inactive”.
With `CCc1c(O)cc2n(c1=O)-c1ccccc1C2(C)C` the Potency was “inactive”.
With `CCOc1nc(-c2ccc(OC)cc2)ccc1-c1noc(-c2cc(OC)c(OC)c(OC)c2)n1` the Potency was 3.66 µM (active).
With `Nc1nc(NCC(=O)O)nc(N2CCCCCC2)c1[N+](=O)[O-]` the Potency was “inactive”.
With `CC[C@]1(O)CC2CN(CCc3c([nH]c4ccccc34)[C@@](C(=O)OC)(c3cc4c(cc3OC)N(C=O)[C@H]3[C@@](O)(C(=O)OC)[C@H](OC(C)=O)[C@]5(CC)C=CCN6CC[C@]43[C@@H]65)C2)C1` (some centres not stated) the Potency was “inactive”.
With `Cc1ccccc1NC(=O)NCc1ccco1` the Potency was “inactive”.
For `CC(C)CCN1CCN(Cc2cn[nH]c2C2CCCCC2)CC1CCO` (configuration not stated), the Potency was “inactive”.
In the case of `C=CCn1c(SCc2cc(C(=O)OC)c(C)o2)nnc1-c1ccncc1`, the Potency was “inactive”.
With `Cc1c(Cl)cccc1NC(=O)CC1SC(=NCC2CCCO2)NC1=O` (configuration not stated) the Potency was “inactive”.
With `COC(=O)C[C@H]1C[C@@H]2c3cc(NC(=O)Nc4ccccc4)ccc3O[C@@H]2[C@@H](CO)O1` the Potency was “inactive”.
In the case of `CC(=O)c1ccc(N2CCN(CC(O)c3ccccc3)CC2)cc1` (configuration not stated), the Potency was “inactive”.
In the case of `Cc1oc2c(c1C(=O)Nc1ccc(F)c(F)c1)C1=NCCN1C=N2`, the Potency was “inactive”.
For `CN(C)c1ncc2nc(-c3ccc(F)cc3)c(=O)n(Cc3ccc(F)cc3)c2n1`, the Potency was “inactive”.
With `Oc1[nH]c2ccccc2c1N=Nc1c(F)c(F)c(F)c(F)c1F` the Potency was 13 µM (active).
In the case of `Cc1ccc(C(=O)CC2(O)C(=O)N(CCc3ccccc3)c3ccc(Br)cc32)cc1` (configuration not stated), the Potency was 16.4 µM (active).
With `O=C(COc1ccc([N+](=O)[O-])cc1Cl)Nc1ccc2[nH]c(=O)[nH]c2c1` the Potency was “inactive”.
In the case of `CCCc1nnc(NC(=O)CCC(=O)N2CCN(S(=O)(=O)c3ccc(OC)cc3)CC2)s1`, the Potency was “inactive”.
With `CSc1nnc2c(n1)OC(c1ccsc1)N(C(C)=O)c1ccccc1-2` (configuration not stated) the Potency was “inactive”.
In the case of `CCOc1cc(C(=O)Nc2c(C)ccc3nsnc23)cc(OCC)c1OCC`, the Potency was “inactive”.
In the case of `COc1ccc(CNC(=O)[C@@H]2CC=C[C@@H]3CCN(C4CC4)C(=O)[C@@H]32)cc1`, the Potency was “inactive”.
In the case of `Cc1cccc(NC(=O)c2ccc3nsnc3c2)c1C`, the Potency was “inactive”.
With `Nc1ccccc1C(=O)NC1CCCCNC1=O` (configuration not stated) the Potency was “inactive”.
For `Cc1ccc(N2CCN(c3ccc(C)cc3)C2c2ccccn2)cc1`, the Potency was “inactive”.
In the case of `Cn1c(SCC(=O)OC2CCCCC2)nnc1-c1ccc(S(=O)(=O)N2CCCC2)cc1`, the Potency was “inactive”.
With `Cc1cccc(C)c1NC(=O)CNC(=O)C1CCCC1` the Potency was “inactive”.
For `COc1ccc(Cc2cc(-c3ccc(F)cc3)n[nH]c2=O)cc1`, the Potency was 13 µM (active).
For `CCOc1ccc(N(CC)C(=O)c2cc3c(=O)oc4ccccc4c3s2)cc1`, the Potency was “inactive”.
In the case of `CCc1cccc(CC)c1NC(=S)Nc1ccc2cn[nH]c2c1`, the Potency was “inactive”.
With `COc1ccc(C(=O)NN(C)c2nc(-c3ccccc3)cc(C)c2S(C)(=O)=O)cc1` the Potency was 18.4 µM (active).
For `COc1ccc(N2CC(C(=O)NCCN3C(=O)S/C(=C\c4cccnc4)C3=O)CC2=O)c(OC)c1` (configuration not stated), the Potency was “inactive”.
With `Cc1ccc(CNC(=O)COC(=O)C2CCC2)cc1` the Potency was “inactive”.
For `NS(=O)(=O)c1ccc(CCNC(=O)CNC(=O)Cc2ccccc2)cc1`, the Potency was “inactive”.
In the case of `CCOc1ccc2nc(N3CCC(C(=O)Nc4cc(C)ccc4C)CC3)sc2c1`, the Potency was 16.4 µM (active).
For `COC(=O)C(C)N=Cc1ccccc1` (configuration not stated), the Potency was “inactive”.
With `COc1ccc(-n2nnnc2-c2nc3ccccc3s2)cc1` the Potency was “inactive”.
In the case of `CCN(CC)c1ccc(NC(=O)Cn2nc3c(cc2=O)CCCC3)c(C)c1`, the Potency was “inactive”.
For `Cc1nc2ccc(S(=O)(=O)NC(C(=O)N3CCCCCC3)C(C)C)cc2s1` (configuration not stated), the Potency was “inactive”.
In the case of `N/C(=N\OC(=O)CCC1CCCCC1)c1ccccn1`, the Potency was “inactive”.
With `O=C(CCCn1c(=O)oc2ccccc21)Nc1cccnc1` the Potency was “inactive”.
In the case of `Cc1cc(/C=C2/C(=N)N3C(=NC2=O)SN=C3S(C)(=O)=O)c(C)n1-c1ccccc1`, the Potency was “inactive”.
With `Cc1cc(C)c2c(Cn3ccnc3)cc(=O)oc2c1` the Potency was “inactive”.
